# Compound activity deposited in PubChem BioAssay by National Center for Advancing Translational Sciences (NCATS).
# Hits are enriched below; roughly 6% of the tested compounds scored in any of these assays.
# D1 antagonist = blocks dopamine activation of the human D1 receptor; HEK293 TREx D1 cells, calcium flux, dopamine EC80; hits give low values; activity change, negative = inhibition, % at 10 µM; 360,000 compounds, 3.2% hits; AID 504652; in the data active means activity change below about -30%
# Target sequence (P21728 whole entry, looked up): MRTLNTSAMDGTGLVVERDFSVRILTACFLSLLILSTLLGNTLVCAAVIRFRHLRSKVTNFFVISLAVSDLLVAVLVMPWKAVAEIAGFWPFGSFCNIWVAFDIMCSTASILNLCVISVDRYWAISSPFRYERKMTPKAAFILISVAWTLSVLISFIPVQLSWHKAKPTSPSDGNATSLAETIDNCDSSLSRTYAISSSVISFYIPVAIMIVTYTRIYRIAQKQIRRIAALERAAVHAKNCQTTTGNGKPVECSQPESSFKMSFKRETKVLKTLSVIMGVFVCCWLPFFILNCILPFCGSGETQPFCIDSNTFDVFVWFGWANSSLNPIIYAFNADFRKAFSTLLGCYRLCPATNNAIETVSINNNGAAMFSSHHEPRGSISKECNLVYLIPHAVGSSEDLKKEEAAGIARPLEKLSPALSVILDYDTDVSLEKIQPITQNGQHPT
#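 Tetracycline-induced HEK293 T-REx cells with force-coupled D1 receptor were loaded with a no-wash calcium dye. Compound was added after a 10 s baseline and read kinetically for 180 s; EC80 dopamine was then added and calcium flux followed another 180 s.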
# D3 ag = D3 dopamine receptor (human) agonism. max activation, %. 410,000 compounds, 0.58% hits. D3R DiscoveRx beta-arrestin cells, luminescence, 90 min. AID 652048; in the data active means max activation above about 30%
#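 Agonist mode: compounds and dopamine controls were applied to plated cells for 90 min at 37 degrees C after an overnight attachment at 1500 cells/well. Luminescent read-out followed 30 - 60 minutes at room temperature with DiscoveRx detection reagent.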
# Chronic BCR inh = blocks chronic active B-cell receptor signaling. ABC-DLBCL IkBa-CBG/CBR reporter, luminescence ratio, 4 h. Potency, µM (highest dose often 46.1 µM), usual class: inhibitors. 340,000 compounds, 0.05% hits. AID 493014; active means well fitted inhibition curve with a large enough effect in the signal ratio, with a control signal flat, not every such curve was filed as active; inconclusive means small, poorly fitted or top-dose-only effect, or effect the other way, or a change in a side signal; the % refers to the signal ratio
#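 Doxycycline induced both beetle luciferases in TMD8 lymphoma cells; IKK-driven degradation limits the IkappaBalpha-fused green signal, while red luminescence normalises for cell number and nonspecific effects. Compounds tested up to 46 uM, 4 hrs.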
# D1 PAM = human D1 dopamine receptor positive modulation. HEK293 TREx D1 cells, calcium flux, dopamine EC20 potentiation. AID 504651. potentiation, % at 10 µM. P21728. 360,000 compounds, 0.036% hits; in the data active means potentiation above about 30%
# D1 ag = human D1 receptor agonism. AID 504660. activation, % at 2 µM. 360,000 compounds, 1% hits. P21728. HEK293 T-REx D1 cells, calcium flux, agonist mode; in the data active means activation above about 30%
#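 Tetracycline-induced HEK293 TREx D1 cells, force-coupled to calcium signalling, were dye-loaded with a no-wash calcium kit. Compound was pin-added after a 10 s baseline. Fluorescence was read kinetically at 1 cycle/s for 180 s, with calcium rises flagged as agonism.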
# D3 antag = antagonists of human D3 dopamine receptor. max response, negative = inhibition, %. 360,000 compounds, 2.5% hits. D3R cells, DiscoveRx beta-arrestin luminescence, antagonist mode; hits give low values. P35462; in the data active means max response below about -50%; inconclusive means no clear call, values can overlap the other calls
#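 Cells plated overnight at 1500 cells/well, then exposed to library compounds with dopamine controls for 90 minutes at 37 degrees C. DiscoveRx reagent added for 30–60 minutes at room temperature; luminescence read, quantitative HTS format.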
# Hits are given with their value; i = inactive; ? = inconclusive; nt = not tested or not shown.
SMILES,D1 antagonist,D3 ag,Chronic BCR inh,D1 PAM,D1 ag,D3 antag
CC(=O)C1=NOC2C(=O)N(c3ccc(Cl)cc3)C(=O)C12 (stereo unspecified),i,i,i,i,50,i
Oc1ccc(C=NC2CCCCC2)cc1,-35,i,i,i,i,i
CCOc1ccc(N2C(=O)c3[nH]nc(-c4ccc(OC)cc4)c3C2c2cccs2)cc1 (stereo unspecified),i,i,nt,i,i,nt
Cc1ccc(-n2ncc3c(NCCc4ccccc4)ncnc32)cc1Cl,-36.1,36.6,?,i,i,nt
CC(CCC(C)C(C)(C)C)[C@@H]1CC[C@H]2C3C[C@H](OS(O)(=S)=S)[C@H]4C[C@H](OS(O)(=S)=S)[C@@H](OS(O)(=S)=S)C[C@]4(C)[C@H]3CC[C@]12C (stereo partly specified) (tested in a mixture with another compound),nt,i,i,nt,nt,-83.0
COc1cc(C)c(CN2CCC(Cc3ccccc3)CC2)cc1C,i,i,?,i,i,?
COc1ccccc1CCC(=O)OCC(=O)Nc1ccc(C)c(S(=O)(=O)N2CCCCC2)c1,-33,i,i,i,i,i
Cc1cc(NCc2ccccn2)nc2ccccc12,i,i,?,i,i,i
CC(=O)Nc1ccc(NC(=O)C(C)OC(=O)CNS(=O)(=O)/C=C/c2ccc(C)cc2)cc1 (stereo unspecified),i,i,i,i,i,-54
O=C(Nc1cccc(-n2cnnn2)c1)c1cc(Cl)ccc1Cl,-44.1,i,i,i,i,i
CN(C)c1c([N+](=O)[O-])cc2[nH]c(=O)[nH]c2c1[N+](=O)[O-],nt,i,?,i,i,-69
O=C(O)C1CC=CCC1C(=O)N1CC=C(c2ccccc2)CC1 (stereo unspecified),i,i,?,i,i,-62.2
CCCNC(=O)C(Cc1ccccc1)NC(=O)c1ccccn1 (stereo unspecified),i,i,i,i,i,-56
CCOc1ccc2nc(N3CCCC(C(=O)NCc4ccc(OC)cc4)C3)sc2c1 (stereo unspecified),i,i,nt,i,i,nt
CCCc1c(C(=O)N/N=C/c2cccs2)nnn1-c1nonc1N,i,i,?,i,31,i
O=S(=O)(c1ccc(C(F)(F)F)cc1)N1CCN(S(=O)(=O)c2ccc3c(c2)OCCO3)CC1,i,nt,nt,i,i,nt
CSCCC1(C(=O)O)NC(c2ccccc2O)C2C(=O)N(C(C)C)C(=O)C21 (stereo unspecified),i,i,?,nt,i,i
CCOC(=O)c1ccc2c(c1)N(Cc1ccc(F)cc1Cl)C(=O)c1ccccc1S2(=O)=O,i,i,nt,i,i,nt
O=C(NCCc1ccc(Cl)cc1)c1ccc(=O)[nH]c1,i,i,i,i,i,i
CCCc1ccc(S(=O)(=O)N2CCC(c3nnc(-c4cccc(C)c4)o3)CC2)cc1,i,i,nt,i,i,nt
CCCc1nc2c(s1)CCc1onc(-c3ccc(Cl)cc3)c1-2,i,i,i,i,i,i
CC(C)CC(N)c1csc(Nc2cc(Oc3ccccc3)ncn2)n1 (stereo unspecified),nt,i,nt,nt,nt,i
COC(=O)c1cc(CSc2nc3ccc(C)cc3[nH]2)oc1C,-47.0,i,?,i,i,i
COC(=O)c1cccc(NC(=S)Nc2cc(Cl)ccc2OC)c1,i,i,?,i,i,i
O=C(CSc1nnc(-c2ccc(O)cc2)n1Cc1ccco1)c1ccccc1,i,i,i,i,i,i
SMILES,D1 antagonist,D3 ag,Chronic BCR inh,D1 PAM,D1 ag,D3 antag
CCCCC(=O)NC(c1ccc([N+](=O)[O-])cc1)c1c(O)ccc2ccccc12 (stereo unspecified),i,i,?,i,i,-52
CCCc1nc2sc3ccccc3c(=O)c2c(=O)n1Cc1ccco1,i,i,i,i,80,i
O=C(COc1ccc(Cl)cc1)NCC(c1ccco1)S(=O)(=O)c1ccc(F)cc1 (stereo unspecified),nt,i,i,i,i,nt
Fc1ccc(Sc2nc(-c3ccccc3)nnc2C(F)(F)F)cc1,i,i,i,i,i,-88
Cc1cccc(NC(=S)NNC(=O)c2ccc3c(c2)OCO3)c1,i,i,?,i,i,-59
COc1ccc(-n2ccnc2CN2CCCC(CO)(Cc3cccc(OC)c3)C2)cc1 (stereo unspecified),i,i,i,i,i,i
N#Cc1cc2cc3c(cc2nc1SCC(=O)OC1CCCCC1)OCO3,-32,i,i,i,i,i
Oc1ccc(C23CC4CC(CC(C4)C2)C3)cc1O,i,i,i,i,i,i
O=c1[nH]c2cc([N+](=O)[O-])c([N+](=O)[O-])cc2[nH]c1=O,i,i,i,nt,i,?
CN(Cc1ccccc1)C(=O)c1ccc(NC(=O)Cc2cccc(NC(=O)C3CCN(C(=O)C4CC4)CC3)c2)cc1,i,i,?,i,251.5,i
O=C(CSc1nnnn1-c1ccc(O)cc1)c1cc2ccccc2o1,i,i,i,i,32,i
CC(=O)NCC(=O)NNC1CC(=O)N(c2cccc(Cl)c2)C1=O (stereo unspecified),i,i,i,30.7,i,i
O=C(N/N=C/c1cc(Br)cs1)c1c[nH]c2ccccc12,i,i,?,i,i,?
O=C1N(Cc2ccccc2)c2ccc(Br)cc2[C@]12C[C@H](O)CO2,nt,i,nt,nt,nt,i
CC(C)N(c1ccccc1)c1ccc(NC(=S)NCCN(C)C)cc1,i,i,i,i,34,-73
CCNC(=O)C1CCCN(C(=O)c2ccco2)CC1 (stereo unspecified),nt,i,nt,nt,nt,i
CCOC(=O)[C@]12CCC=C1N(Cc1ccc3c(c1)OCO3)C(=O)[C@H](CC(=O)NCc1cccc(C(F)(F)F)c1)C2,nt,i,nt,nt,nt,i
Cc1ccccc1-c1nc(CSc2nc3c(c(=O)[nH]2)CCC3)c(C)o1,i,30,i,i,i,i
COC(=O)c1sc(N)c(C(=O)OC)c1COC(=O)c1c(C)noc1C,i,i,i,i,i,-68.9
CCc1ccc(NC(=O)NCCCN2CCCC2=O)cc1,i,i,i,i,i,i
Cc1cccc(C)c1OCC(O)CNC(C)(C)C (stereo unspecified),i,i,i,i,i,-51
CC1(C)Cc2cccc(C(=O)NCc3ccco3)c2O1,i,i,?,i,i,?
CCOC(=O)c1c(S(=O)(=O)N2CCCC(C(=O)N3CCN(c4ccc(F)cc4)CC3)C2)c(C)n(C)c1C (stereo unspecified),i,i,i,i,i,nt
CCc1cccc(OCCN2CCCC2)c1,i,i,i,i,i,-60
COC(=O)[C@]12CCCCC=C1N(Cc1ccc(Cl)cc1Cl)C(=O)[C@H](CC(=O)NCc1ccc(OC)c(OC)c1)C2,nt,i,nt,nt,nt,i
O=C(Cn1c(=O)n(-c2ccccc2Cl)c(=O)c2sc3ccccc3c21)N1CCCC1,i,i,nt,i,i,nt
CCOc1cc(C(C(=O)NCC2CCCO2)N(C(=O)Cn2nnc3ccccc32)c2ccc(NC(C)=O)cc2)ccc1O (stereo unspecified),i,i,i,i,i,i
